Data reported in PubChem BioAssay (NCATS).
“And” between values parts separate entries of the source, which are not always exact repeats. Equal entries are not always repeated. Inconclusive results are not listed. The source made the active and inactive calls. The call rests on the fitted dose curve; in most records, active means well fitted cell-killing curve with a large enough effect; inconclusive means small, poorly fitted or top-dose-only effect, or effect the other way; inactive means no such curve, though single readings can be large or run the other way.

Test: Viability qHTS for spleen associated tyrosine kinase inhibitor (SYKi) drug resistant MV4-11 cells (AID 1963824); further: nearly all actives have a fitted effect of over 35% in size
Conditions: SYKi-resistant MV4-11 viability, CellTiter-Glo, 72 h; series mostly up to 45 µM
Procedure, shortened: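 SYK inhibitor-resistant MV4-11 AML cells, 500 per well, added to predispensed compounds and incubated 72 hr at 37 C, 5% CO2. Viability measured by CellTiter-Glo luminescence after 10 min at room temperature.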
Potency means the concentration at half of the fitted maximal effect.

| Compound | Potency |
| --- | --- |
| COC(=O)[C@]12CCC(C)(C)C[C@@H]1[C@@H]1C(=O)C=C3[C@]4(C)C=C(C#N)C(=O)C(C)(C)[C@@H]4CC[C@@]3(C)[C@]1(C)CC2 | 0.326 µM (active) |
| CCC(C)C1NC(=O)C2CCCN2C(=O)C(CC(C)C)OC(=O)CCNC(=O)C(C)N(C)C(=O)C(C(C)C)N(C)C1=O (centres undefined) | 5.44 µM (active) |
| Nc1ccc(Sc2ccc(N)cc2)cc1 | 43.3 µM (active) |
| CC[C@H]1/C=C\C=C/C[C@@H](C)[C@H](O)[C@@](C)(O)C(=O)[C@@H](C)[C@H](O)[C@@H](C)C(=O)[C@@H](C)[C@H](O)[C@@H](C)/C=C\C(=O)O[C@@H]2[C@H](C)[C@H](CC1)O[C@]1(CC[C@H](C)[C@H](C[C@@H](C)O)O1)[C@H]2C | 0.0065 µM (active) |
| C=C1C[C@@H]2[C@H](CC[C@]3(C)C(=O)CC[C@@H]23)[C@@]2(C)C=CC(=O)C=C12 | 5.96 µM (active) and 11.8 µM (active) |
| CC(C)[C@H]1OC(=O)[C@H](Cc2ccccc2)N(C)C(=O)[C@@H](C(C)C)OC(=O)[C@H](Cc2ccccc2)N(C)C(=O)[C@@H](C(C)C)OC(=O)[C@H](Cc2ccccc2)N(C)C1=O | 5.44 µM (active) |
| C[C@H]1O[C@@H](n2cnc3c(N)ncnc32)C[C@@H]1O | inactive |
| ClC1=C(Cl)[C@]2(Cl)[C@@H]3[C@@H]4C[C@@H]([C@H]5O[C@@H]45)[C@@H]3[C@@]1(Cl)C2(Cl)Cl | 30.6 µM (active) |
| CC12CCC3C(C1)c1c(cc(O)c(C(=O)c4ccccc4)c1OC3(C)C)O2 (centres undefined) | 14.3 µM (active) |
| CN1CCc2cc3c(cc2[C@H]1[C@@H]1OC(=O)c2c1ccc1c2OCO1)OCO3 | 6.51 µM (active) |
| NC(=O)c1ncn2c1CN=C(c1ccccc1Br)c1cc(F)ccc1-2 | inactive |
| COc1ccc(CC2C(=O)NC(C)C(=O)N(C)C3Cc4ccc(cc4)Oc4cc(ccc4OC4OC(CO)C(O)C(O)C4O)CC(C(=O)NC(C)C(=O)NC(CCC(=O)O)C(=O)N2C)N(C)C3=O)cc1 (centres undefined) | 0.618 µM (active) |
| Cc1sc2c(c1C)C(c1ccc(Cl)cc1)=N[C@@H](CC(N)=O)c1nnc(C)n1-2 | 82 nM (active) and 83.3 nM (active) |
| CC(=O)OC[C@]12C[C@H](OC(=O)CC(C)C)C(C)=C[C@H]1O[C@@H]1[C@H](O)[C@@H](OC(C)=O)[C@@]2(C)[C@@]12CO2 | 0.0089 µM (active) |
